PubChem BioAssay (NCI)
About 83,000 compounds went through this panel and 20% of them were active in at least one assay; those are over-represented in the sample as a whole.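 Compound tested at a single concentration for 48 hours in 96-well plates; a percent growth value below 10 was scored as active.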 Activity calls are given as the source filed them.

Experiments:
Assay in all cases: NCI-60 one-dose screen, 48 h (100 = growth as untreated, 0 = no growth, -100 = all killed)
Settings in all cases: 10 µM unless noted
NCI-H23 lung = test system: NCI-H23 lung
NCI-H226 lung = test system: NCI-H226 lung
NCI-H322M lung = test system: NCI-H322M lung
HOP-62 NSCLC = test system: HOP-62 NSCLC
NCI-H460 lung = test system: NCI-H460 lung
HOP-92 NSCLC = test system: HOP-92 NSCLC
NCI-H522 lung = test system: NCI-H522 lung
A549/ATCC NSCLC = test system: A549/ATCC NSCLC
786-0 renal = test system: 786-0 renal
COLO 205 colon = test system: COLO 205 colon

Measured: growth

O=C1Nc2c(ccc(Cl)c2Cl)/C1=C/c1ccccn1
inactive: NCI-H23 lung 81.5% | NCI-H226 lung 93.5% | NCI-H322M lung 93.4% | HOP-62 NSCLC 88.5% | NCI-H460 lung 97.6% | HOP-92 NSCLC 66.2% | NCI-H522 lung 71% | A549/ATCC NSCLC 13% | 786-0 renal 12.5% | COLO 205 colon 108%

Cc1nn(-c2ccccc2)c(N2CCOCC2)c1/C=N/N=c1\sc2ccccc2n1C
inactive: NCI-H23 lung 79% | NCI-H226 lung 73.8% | NCI-H322M lung 92.6% | HOP-62 NSCLC 99.4% | NCI-H460 lung 39.6% | HOP-92 NSCLC 53% | NCI-H522 lung 81.5% | A549/ATCC NSCLC 87.7% | 786-0 renal 96.7% | COLO 205 colon 82.7%

CCN(CCNc1cc(OC)cc2cccnc12)CCc1ccccc1
inactive: NCI-H23 lung 78.1% | NCI-H226 lung 86.2% | NCI-H322M lung 108% | HOP-62 NSCLC 64.9% | NCI-H460 lung 86% | HOP-92 NSCLC 77.2% | NCI-H522 lung 63.7% | A549/ATCC NSCLC 74.4% | 786-0 renal 87.2% | COLO 205 colon 68.8%

CC1CCN(C(=O)OCc2nc3nc(Cl)nc(N4CCOCC4)c3[nH]2)CC1
active: NCI-H23 lung 8.48% | NCI-H226 lung -73.7% | HOP-92 NSCLC -48.8% | NCI-H522 lung -67.8% | A549/ATCC NSCLC 6.08% | 786-0 renal -79.8% | COLO 205 colon -86.6%
inactive: NCI-H322M lung 68% | HOP-62 NSCLC 46.4% | NCI-H460 lung 10.5%

CCNNC(=O)[C@@H]1[C@H](c2cc(OC)c(OC)c(OC)c2)c2cc3c(cc2[C@H](O)[C@H]1CO)OCO3
inactive: NCI-H23 lung 24% | NCI-H322M lung 43.7% | HOP-62 NSCLC 36.3%
active: NCI-H226 lung -21.5% | NCI-H460 lung 1.59% | HOP-92 NSCLC 9.16% | NCI-H522 lung -18.7% | A549/ATCC NSCLC 9.99% | 786-0 renal 0.908% | COLO 205 colon -63.6%

CN(C)Cc1c(-c2ccccc2)[nH]c2ccccc12
inactive: NCI-H23 lung 88.7% | NCI-H226 lung 106% | NCI-H322M lung 114% | HOP-62 NSCLC 80.3% | NCI-H460 lung 99.5% | HOP-92 NSCLC 96.4% | NCI-H522 lung 82.5% | A549/ATCC NSCLC 80.3% | 786-0 renal 90% | COLO 205 colon 107%

CCOC(=O)Oc1c(OC)cc(C(=O)O[C@@H]2C[C@@H]3CN4CCc5c([nH]c6cc(OC)ccc56)[C@H]4C[C@@H]3[C@H](C(=O)OC)[C@H]2OC)cc1OC
inactive: NCI-H23 lung 74.9% | NCI-H226 lung 102% | NCI-H322M lung 102% | HOP-62 NSCLC 97.9% | NCI-H460 lung 40.9% | HOP-92 NSCLC 19% | NCI-H522 lung 73.8% | A549/ATCC NSCLC 41.8% | 786-0 renal 78.7% | COLO 205 colon 88.9%

COc1ccc(C(=O)c2cc3c(N)c(C(=O)Nc4cccc(OC)c4)sc3nc2C)cc1
active: NCI-H460 lung 7.07% | NCI-H522 lung -16% | COLO 205 colon -3.22%
inactive: NCI-H23 lung 33.8% | NCI-H226 lung 68% | NCI-H322M lung 58.7% | HOP-62 NSCLC 41.5% | HOP-92 NSCLC 85.3% | A549/ATCC NSCLC 25.3% | 786-0 renal 50.7%

CSc1nnc2c(=O)n(C)c(=O)n(C)c2n1
inactive: NCI-H23 lung 108% | NCI-H226 lung 93.2% | NCI-H322M lung 88.9% | HOP-62 NSCLC 116% | NCI-H460 lung 114% | HOP-92 NSCLC 68.1% | NCI-H522 lung 103% | A549/ATCC NSCLC 104% | 786-0 renal 116% | COLO 205 colon 97.8%

CCCN=C(N)c1ccc(NC(=O)c2ccc(C(=O)Nc3ccc(C(N)=NCCC)cc3)cc2)cc1
inactive: NCI-H23 lung 93.1% | NCI-H226 lung 73.4% | NCI-H322M lung 96.2% | HOP-62 NSCLC 86.2% | NCI-H460 lung 99.1% | HOP-92 NSCLC 88.6% | NCI-H522 lung 95% | A549/ATCC NSCLC 97.4% | 786-0 renal 98.7% | COLO 205 colon 70.5%

N#CC1=C(N)Oc2c(ccc3ccccc23)C1c1ccc([N+](=O)[O-])cc1 (stereo not given)
inactive: NCI-H23 lung 79.1% | NCI-H226 lung 66.7% | NCI-H322M lung 95.2% | HOP-62 NSCLC 73.3% | NCI-H460 lung 69.8% | HOP-92 NSCLC 93.4% | NCI-H522 lung 57.5% | A549/ATCC NSCLC 73% | 786-0 renal 102% | COLO 205 colon 105%

COc1ccc(C(O)c2cc3c(N)c(C(=O)Nc4ccc(Cl)cc4)sc3nc2C)cc1 (stereo not given)
inactive: NCI-H23 lung 32.7% | NCI-H226 lung 45.3% | NCI-H322M lung 44.6% | HOP-62 NSCLC 29.2% | HOP-92 NSCLC 49.3% | A549/ATCC NSCLC 29.5% | 786-0 renal 55.2% | COLO 205 colon 13.6%
active: NCI-H460 lung 5.37% | NCI-H522 lung 7.8%

c1cnc2nc3c(cc2c1)oc1ccccc13
inactive: NCI-H23 lung 95.9% | NCI-H226 lung 93.2% | NCI-H322M lung 99.9% | HOP-62 NSCLC 108% | NCI-H460 lung 95.2% | HOP-92 NSCLC 90.3% | NCI-H522 lung 89.1% | A549/ATCC NSCLC 87.3% | 786-0 renal 89.4% | COLO 205 colon 109%

Cc1cc(C)n(Nc2nc3ccccc3[nH]c2=O)c(=O)c1C#N
inactive: NCI-H23 lung 89.8% | NCI-H226 lung 89% | NCI-H322M lung 100% | HOP-62 NSCLC 93% | NCI-H460 lung 100% | HOP-92 NSCLC 76.2% | NCI-H522 lung 93.3% | A549/ATCC NSCLC 96.9% | 786-0 renal 96.5% | COLO 205 colon 113%

C#Cc1cccc(NC(=O)Nc2ccc(NC(=O)CCl)cc2)c1
inactive: NCI-H322M lung 86.8% [8.25 µM] | A549/ATCC NSCLC 45.3% [8.25 µM]
active: NCI-H23 lung -66.6% [8.25 µM] | NCI-H226 lung -27.4% [8.25 µM] | HOP-62 NSCLC -6.94% [8.25 µM] | NCI-H460 lung -23.9% [8.25 µM] | HOP-92 NSCLC -66.5% [8.25 µM] | NCI-H522 lung -70.8% [8.25 µM] | 786-0 renal -71.5% [8.25 µM] | COLO 205 colon -58.2% [8.25 µM]

CCCCCCCC(=O)Nc1nc2[nH]c(CN3CCN(Cc4cccc(I)c4)CC3)c(CN3CCN(Cc4cccc(I)c4)CC3)c2c(=O)[nH]1
inactive: NCI-H226 lung 66.4%
active: NCI-H23 lung -24.5% | NCI-H322M lung -60% | HOP-62 NSCLC -88.6% | NCI-H460 lung -75% | HOP-92 NSCLC -67.3% | NCI-H522 lung -58.8% | A549/ATCC NSCLC -81.6% | 786-0 renal -98% | COLO 205 colon -81.2%

CCc1c(Nc2ccc(C)cc2)nc(N)[nH]c1=O
inactive: NCI-H23 lung 103% | NCI-H226 lung 102% | NCI-H322M lung 103% | HOP-62 NSCLC 98.7% | NCI-H460 lung 108% | HOP-92 NSCLC 93.7% | NCI-H522 lung 90.5% | A549/ATCC NSCLC 99.5% | 786-0 renal 100% | COLO 205 colon 108%

O=C(O)c1ccc[n+](CC(=O)N2CCN(c3cc4c(cc3F)c(=O)c(C(=O)O)cn4C3CC3)CC2)c1
inactive: NCI-H23 lung 87.7% | NCI-H226 lung 93.7% | NCI-H322M lung 103% | HOP-62 NSCLC 105% | NCI-H460 lung 95.6% | HOP-92 NSCLC 109% | A549/ATCC NSCLC 106% | 786-0 renal 58.9% | COLO 205 colon 45.4%
active: NCI-H522 lung -86.6%

OC1(c2ccc(Cl)c(C(F)(F)F)c2)CCN(CCCC(c2ccc(F)cc2)c2ccc(F)cc2)CC1
inactive: NCI-H226 lung 28.9%
active: NCI-H23 lung -74.9% | NCI-H322M lung -75.5% | HOP-62 NSCLC -94.6% | NCI-H460 lung -95% | HOP-92 NSCLC -87.5% | NCI-H522 lung -80.5% | A549/ATCC NSCLC -70.7% | 786-0 renal -97.6% | COLO 205 colon -92.6%

Nc1c(C(=O)Nc2ccc(Cl)cc2)cc(-c2nc3ccccc3s2)c(=O)n1NS(=O)(=O)c1ccc(Cl)cc1
inactive: NCI-H23 lung 92.7% | NCI-H226 lung 86.4% | NCI-H322M lung 93.8% | HOP-62 NSCLC 102% | NCI-H460 lung 106% | HOP-92 NSCLC 96.2% | NCI-H522 lung 91.3% | A549/ATCC NSCLC 104% | 786-0 renal 101% | COLO 205 colon 105%

O=C1Nc2cc(-c3ccncc3)ccc2/C1=C/c1ccc[nH]1
inactive: NCI-H23 lung 58.5% | NCI-H226 lung 78.5% | NCI-H322M lung 84% | HOP-62 NSCLC 105% | NCI-H460 lung 98.9% | HOP-92 NSCLC 104% | NCI-H522 lung 75.2% | A549/ATCC NSCLC 101% | 786-0 renal 102% | COLO 205 colon 112%

COc1ccc(C(=O)/C=C/c2ccc(OCc3ccccc3)c(OC)c2)cc1OC
inactive: NCI-H23 lung 59.8% | NCI-H226 lung 75.8% | NCI-H322M lung 43.2% | HOP-62 NSCLC 31.4% | NCI-H460 lung 47% | HOP-92 NSCLC 11.5% | NCI-H522 lung 28.9% | A549/ATCC NSCLC 13.6% | 786-0 renal 87.9% | COLO 205 colon 74.6%

Cc1cc(C(=O)Nc2ncnc3nc[nH]c23)no1
inactive: NCI-H23 lung 101% | NCI-H226 lung 92.3% | NCI-H322M lung 90.6% | HOP-62 NSCLC 92.6% | NCI-H460 lung 106% | HOP-92 NSCLC 102% | NCI-H522 lung 94.3% | A549/ATCC NSCLC 100% | 786-0 renal 103% | COLO 205 colon 104%

Nc1ccccc1NC(=O)c1ccc(CN2CCC/C(=C\c3cccc(Cl)c3)C2=O)cc1
inactive: NCI-H23 lung 21.1% | NCI-H226 lung 40% | NCI-H322M lung 40.8% | HOP-62 NSCLC 19% | HOP-92 NSCLC 44.1% | A549/ATCC NSCLC 33% | 786-0 renal 14.2%
active: NCI-H460 lung 7.66% | NCI-H522 lung -32% | COLO 205 colon -51.8%

Cc1c(C(=O)NO)sc2ncnc(Nc3ccc(NC(=S)Nc4ccccc4)cc3)c12
inactive: NCI-H23 lung 96.5% | NCI-H226 lung 104% | NCI-H322M lung 107% | HOP-62 NSCLC 101% | NCI-H460 lung 102% | HOP-92 NSCLC 115% | NCI-H522 lung 92.1% | A549/ATCC NSCLC 101% | 786-0 renal 99.1% | COLO 205 colon 113%

COc1cnccc1-c1nc2ccc3[nH]ncc3c2c2c1CCCC2
inactive: NCI-H23 lung 67.1% | NCI-H226 lung 67% | NCI-H322M lung 67.1% | HOP-62 NSCLC 61% | NCI-H460 lung 44.7% | HOP-92 NSCLC 69.2% | NCI-H522 lung 30.6% | A549/ATCC NSCLC 47.6% | 786-0 renal 49% | COLO 205 colon 55.3%

COc1ccccc1C(C[N+](=O)[O-])c1c(-c2ccccc2)[nH]c2cc(C)ccc12 (stereo not given)
inactive: NCI-H23 lung 68.4% | NCI-H226 lung 53.1% | NCI-H322M lung 90.4% | HOP-62 NSCLC 71.9% | NCI-H460 lung 85.2% | HOP-92 NSCLC 64.4% | NCI-H522 lung 27.8% | A549/ATCC NSCLC 61.8% | 786-0 renal 86.8% | COLO 205 colon 78.4%
